Reference: PubChem BioAssay AID1845226 (National Center for Advancing Translational Sciences (NCATS), 2023)
Records with an inconclusive call do not appear. Activity calls are given as the source filed them. The call rests on the fitted dose curve; in most records, active means well fitted inhibition curve with a large enough effect; inconclusive means small, poorly fitted or top-dose-only effect; inactive means no such curve, though single readings can be large or run the other way.

experiment: Confirmatory fluorescence-based thiol-reactive (MSTI) qHTS assay for identification of artifact compounds; conditions: MSTI thiol-reactivity probe, 1 h; series mostly up to 39.2 µM; activity change, negative = inhibition: at the top concentration
How it was run: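 Fluorescence read-out (excitation 525 nm, emission 598 nm) tracks loss of the thiol probe MSTI, used at 4 uM in PBS buffer at pH 7.4. Test compounds are incubated 1 h at room temperature.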
Potency means the concentration at half of the fitted maximal effect.

SMILES | activity change, negative = inhibition | Potency
Cc1ccccc1C(=O)Nc1cc(C)c(O)c(-c2nc3ccccc3o2)c1 | 86.6% (inactive) | 
CCCC12CN3CC(C)(CN(C1)C3c1ccc(CC)cc1)C2=O (stereo unspecified) | 57.3% (inactive) | 
Cc1c(C(=O)Nc2ccc(-n3c(C)nc4ccccc4c3=O)cc2)cccc1[N+](=O)[O-] | 104% (inactive) | 
CCOC(=O)c1ccc(N2CCN(c3ccc(F)cc3)CC2)c(NC(=O)Nc2cccc(OC)c2)c1 | 102% (inactive) | 
O=C(Nc1ccc2oc(-c3cccc4c(Br)cccc34)nc2c1)c1cccnc1 | 32.8% [at 78.4 µM] (inactive) | 
Cc1cc(C(=O)N2CCN(c3cccc(Cl)c3)CC2)c2c(C)nn(-c3ccccc3Cl)c2n1 | 11.2% (inactive) | 
CN(Cc1ccccc1)c1ncnc2c1nc1n2CCCC1 | 90% (inactive) | 
COc1cccc(N2CCN(c3c4c(nc5nncn35)CCC4)CC2)c1 | 29.3% (inactive) | 
COc1ccccc1Cc1nc2ccccc2nc1SCC(=O)Nc1c(C)cccc1C | 5.83% (inactive) | 
COc1ccc(NC(=O)C(=O)Nc2ccc3nc4n(c(=O)c3c2)CCCCC4)c(OC)c1 | 122% (inactive) | 
O=C(NCCc1ccccc1)C1CCC(CNS(=O)(=O)c2ccccc2)CC1 (stereo unspecified) | 139% (inactive) | 
CCOc1ccc(CNC(=O)c2cnc(SC)nc2CC)cc1 | 49.6% (inactive) | 
CCOc1ccc(NC(=O)c2cnc(Nc3ccccc3OC)c3ccccc23)cc1 | 51.6% (inactive) | 
Cc1c(O)cc(O)c2c(=O)c(-c3ccc(O)cc3)coc12 | 0.887% (inactive) | 
Cc1cccc(NC(=O)CSc2nc3c([nH]c4ccccc43)c(=O)n2C)c1 | 86.5% (inactive) | 
CC(C)c1cnc2c(c1SCC(=O)Nc1cccc([N+](=O)[O-])c1)c(=O)n(C)c(=O)n2C | 8.16% (inactive) | 

SMILES | activity change, negative = inhibition | Potency
CC1(C)S[C@@H]2[C@H](NC(=O)C3(N)CCCCC3)C(=O)N2[C@H]1C(=O)O | 29.3% (inactive) | 
CCOc1ccc(CNC(=O)c2ccc3nc(CC)c(CC)nc3c2)cc1OC | 51.1% (inactive) | 
Cc1cc(C)cc(NC(=O)C(CC(C)C)NC(=O)C2CCCCC2)c1 (stereo unspecified) | 32.1% (inactive) | 
COc1ccccc1N1CCN(S(=O)(=O)c2c(C)nc3sc(C)c(C)n3c2=O)CC1 | 23.2% (inactive) | 
COc1ccc(CNC(=O)CCc2c(C)nc3c4cccnc4nn3c2C)cc1 | 55% (inactive) | 
Cc1ccc(C)c(N2CCN(S(=O)(=O)c3cc(Br)cc4c3N(C(=O)C3CC3)CC4)CC2)c1 | 4.58% (inactive) | 
O=C1CCC(=O)N1CO | -16.4% (inactive) | 
COc1ccc2oc(=O)cc(CN3CCN(C(=O)c4ccccc4F)CC3)c2c1 | 26.3% (inactive) | 
CC(C)c1nn2c(=O)cc(COC(=O)c3cccc(NC(=O)COc4ccc(F)cc4)c3)nc2s1 | 212% (inactive) | 
Fc1ccc2c(c1)-c1nc(-c3ccccc3)cc(-c3ccccc3)c1CO2 | 138% (inactive) | 
Cc1ccc(-c2nnc(Nc3cccc(O)c3)c3ccccc23)cc1S(=O)(=O)N1CCN(C)CC1 | 36.6% (inactive) | 
O=S(=O)(O)c1ccc(N=Nc2cc(S(=O)(=O)O)c3ccccc3c2O)c2ccccc12 |  | 0.194 µM (active)
Cc1ccc(Cn2ccc(NC(=O)c3cc(-c4ccc(Cl)c(Cl)c4)on3)n2)cc1 | 175% (inactive) | 
Oc1c(C(c2ccccc2F)N2CCN(Cc3ccccc3)CC2)sc2nc(-c3ccco3)nn12 (stereo unspecified) | 101% (inactive) | 
COC(=O)[C@@H]1[C@H]2C[C@H]3c4[nH]c5cc(OC)ccc5c4CCN3C[C@@H]2C[C@@H](OC(=O)c2cc(OC)c(OC)c(OC)c2)[C@@H]1OC |  | 7.91 µM (active)
